# Results from PubChem BioAssay.
# Active and inactive are the calls of the source. Unless noted, the rule behind the calls is not given here.
# How the values were obtained:
# [1] = system: Wnt5a (protein binding on small-molecule microarray); experiment: small molecules binding Wnt5a protein – biophysical, small-molecule microarray, 635/667 nm fluorescence, primary screen (AID 1142); details: 635 nm fluorescence, higher = more signal;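 note: fluorescence read at 667 nm with signal to noise per printed feature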
# [2] = ATP-based viability of Huh7 replicon cells – cell-based, CellTiter-Glo luminescence, basal, 48 h, cytotoxicity control for HCV replication inhibitor project, primary screen (AID 1143); details: higher = more signal, called active from +8 up or from −8 down;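 note: Huh7 hepatoma cells carrying a hepatitis C replication reporter with no stimulus; test concentration not given here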
# [3] = Pseudomonas biofilm growth suppression – PAO1 strain, BacTiter-Glo luminescence, LB-PBS, primary screen (AID 1144); details: P. aeruginosa PAO1 biofilm, 12 h, higher = more signal
# [4] = basal CRE-LacZ reporter activity in PC12 – cell-based, unstimulated, primary screen (AID 1145); details: no forskolin, luminescence, 4.5 h, higher = more signal, called active from +8 up or from −8 down
# [5] = forskolin-driven CRE-LacZ activity in PC12 – cell-based, CRE-LacZ reporter, forskolin-stimulated, primary screen (AID 1146); details: luminescence, 4.5 h, higher = more signal, called active from +8 up or from −8 down;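 note: PC12 cells with 6xCRE LacZ reporter stimulated by forskolin 10 µM; beta-galactosidase reporter signal reflecting CREB driven transcription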
# [6] = biological target: Streptavidin (Streptomyces avidinii) (UniProt P22629); experiment: compounds binding control protein streptavidin – biophysical, small-molecule microarray, 635/667 nm fluorescence, artefact control for SMM compound annotation, primary screen (AID 1147); details: higher = more signal;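 note: signal reflects streptavidin binding to arrayed compounds as a control protein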
# [7] = probe aInhba binding on compound microarray – biochemical, small-molecule microarray, 635/667 nm fluorescence, primary screen (AID 1148); details: higher = more signal;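 note: score merges 667nm spot fluorescence with signal-to-noise for antibody binding to printed compounds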
# Torsin-1A (Homo sapiens) [8] = biological target: Torsin-1A (Homo sapiens) (UniProt O14656); experiment: TOR1A wild-type binding on microarray – cell lysate, small-molecule microarray, lysate, 635/667 nm, primary screen (AID 1149); details: COS7 hTOR1A-WT lysate, 635 nm fluorescence, higher = more signal
# Torsin-1A (Homo sapiens) [9] = biological target: Torsin-1A (Homo sapiens) (UniProt O14656); experiment: torsin A mutant lysate binding on microarrays – cell lysate, small-molecule microarray, COS7 lysate, 635/667 nm fluorescence, primary screen (AID 1150); details: COS7 hTOR1A mutant lysate, 635 nm fluorescence, higher = more signal;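 note: score pools 667 nm emission and signal to noise measuring lysate protein binding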
# [10] = system: Sonic hedgehog protein (Shh); experiment: Sonic hedgehog microarray binding compounds – biochemical, small-molecule microarray, 635/667 nm fluorescence, primary screen (AID 1151); details: 635 nm fluorescence, higher = more signal;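 note: Shh protein binding to compounds spotted on small-molecule microarray slides; score combines spot fluorescence intensity with signal-to-noise across triplicate slides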
# [11] = optical density shifts of acrAB sulA E. coli – strain DRC41, OD650, 48 h, E. coli filamentation inducer project, primary screen (AID 1152); details: higher = more signal, called active from +8 up or from −8 down;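 note: E. coli MC1000 strain DRC41 lacking acrAB efflux pump and sulA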
# [12] = probe aLefty1 binding on compound microarray – biochemical, small-molecule microarray, 635/667 nm fluorescence, primary screen (AID 1153); details: higher = more signal;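 note: score merges spot fluorescence with signal-to-noise ratio from the scanned slide images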
# [13] = plasmodial surface anion channel blockers, osmotic lysis – cell-based, P. falciparum Indochina, OD700, 1 h, primary screen (AID 1154); details: P. falciparum Indochina infected RBC osmotic lysis, higher = more signal, called active from +8 up or from −8 down
# [14] = plasmodial surface anion channel blockers, osmotic lysis – cell-based, P. falciparum Indochina, OD700, 2 h, primary screen (AID 1155);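 note: lysis reports solute entry through the parasite surface anion channel PSAC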; details: P. falciparum Indochina infected erythrocytes, higher = more signal, called active from +8 up or from −8 down
# [15] = changes in parasitized red cell lysis, either direction – P. falciparum Indochina, OD700, 3 h, PSAC antagonist project, primary screen (AID 1156); details: P. falciparum-infected erythrocytes, osmotic lysis, higher = more signal, called active from +8 up or from −8 down
# [16] = plasmodial surface anion channel blockers, osmotic lysis – cell-based, P. falciparum Indochina, OD700, 18 h, primary screen (AID 1157); details: P. falciparum Indochina infected erythrocytes, osmotic lysis OD700, 18 h; higher = more signal, called active from +8 up or from −8 down
# [17] = S6 kinase pathway phospho-S6 level changes – cell-based, A549, cytoblot, luminescence, serum-stimulated, primary screen (AID 1158); details: 5 h, higher = more signal;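 note: serum-stimulated A549 lung adenocarcinoma cells; signal is phosphorylated S6 detected by cytoblot immunostaining with HRP secondary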
# [18] = biological target: NADPH oxidase 2 (Homo sapiens) (UniProt P04839); experiment: compounds shifting NOX2 Amplex Red fluorescence – cell-based, HEK293-NOX2, PMA-stimulated, NOX inhibitor project, primary screen (AID 1159); details: 45 min, higher = more signal, called active from +8 up or from −8 down; note: test concentration not given here
# [19] = biological target: NADPH oxidase 4 (Homo sapiens) (UniProt Q9NPH5); experiment: compounds shifting NOX4 Amplex Red fluorescence – cell-based, HEK293-NOX4, tetracycline-induced, NOX inhibitor project, primary screen (AID 1160); details: HEK293-NOX4, Amplex Red H2O2 fluorescence, 45 min; higher = more signal, called active from +8 up or from −8 down
# [20] = biological target: NADPH oxidase 5 (Homo sapiens) (UniProt Q96PH1); experiment: compounds shifting NOX5 Amplex Red fluorescence – cell-based, HEK293-NOX5, NOX inhibitor project, primary screen (AID 1161); details: HEK293-NOX5, ionomycin, 45 min, higher = more signal
# Chain of NADPH oxidase 5 (Homo sapiens) (Q96PH1 whole entry, looked up): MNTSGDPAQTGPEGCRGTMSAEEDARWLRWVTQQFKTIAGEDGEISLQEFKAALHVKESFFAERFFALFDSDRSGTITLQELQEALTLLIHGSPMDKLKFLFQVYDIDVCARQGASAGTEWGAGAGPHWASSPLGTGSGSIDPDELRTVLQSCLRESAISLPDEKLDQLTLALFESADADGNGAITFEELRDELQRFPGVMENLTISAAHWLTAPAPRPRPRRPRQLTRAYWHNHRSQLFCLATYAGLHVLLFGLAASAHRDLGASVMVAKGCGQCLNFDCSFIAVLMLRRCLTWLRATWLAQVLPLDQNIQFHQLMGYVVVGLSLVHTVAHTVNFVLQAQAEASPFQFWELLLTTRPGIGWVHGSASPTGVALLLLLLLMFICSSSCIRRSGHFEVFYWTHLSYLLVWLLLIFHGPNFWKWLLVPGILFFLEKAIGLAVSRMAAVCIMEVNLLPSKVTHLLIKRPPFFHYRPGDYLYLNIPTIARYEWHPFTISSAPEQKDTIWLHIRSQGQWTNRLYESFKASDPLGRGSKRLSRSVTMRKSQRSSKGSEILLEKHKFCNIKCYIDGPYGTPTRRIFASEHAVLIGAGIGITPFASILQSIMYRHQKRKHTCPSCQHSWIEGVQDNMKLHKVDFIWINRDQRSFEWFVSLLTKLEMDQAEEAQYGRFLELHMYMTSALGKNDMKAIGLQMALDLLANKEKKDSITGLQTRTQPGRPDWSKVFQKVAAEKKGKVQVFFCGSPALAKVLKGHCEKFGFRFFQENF
# Chain of NADPH oxidase 2 (Homo sapiens) (P04839 whole entry, looked up): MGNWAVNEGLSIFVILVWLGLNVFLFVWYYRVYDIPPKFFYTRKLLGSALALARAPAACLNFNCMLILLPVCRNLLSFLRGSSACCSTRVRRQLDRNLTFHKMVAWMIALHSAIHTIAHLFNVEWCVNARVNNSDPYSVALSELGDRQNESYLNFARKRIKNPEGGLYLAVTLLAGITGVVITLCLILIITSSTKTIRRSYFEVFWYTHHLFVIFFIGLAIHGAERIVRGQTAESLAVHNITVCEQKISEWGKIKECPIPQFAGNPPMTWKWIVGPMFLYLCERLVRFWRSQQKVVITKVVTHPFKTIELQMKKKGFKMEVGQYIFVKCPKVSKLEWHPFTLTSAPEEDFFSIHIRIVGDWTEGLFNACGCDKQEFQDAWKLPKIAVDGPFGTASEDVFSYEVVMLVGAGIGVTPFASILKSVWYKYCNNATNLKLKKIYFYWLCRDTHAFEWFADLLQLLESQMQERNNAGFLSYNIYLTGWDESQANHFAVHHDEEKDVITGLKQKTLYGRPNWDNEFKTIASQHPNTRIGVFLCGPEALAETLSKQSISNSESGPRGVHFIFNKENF
# Chain of NADPH oxidase 4 (Homo sapiens) (Q9NPH5 whole entry, looked up): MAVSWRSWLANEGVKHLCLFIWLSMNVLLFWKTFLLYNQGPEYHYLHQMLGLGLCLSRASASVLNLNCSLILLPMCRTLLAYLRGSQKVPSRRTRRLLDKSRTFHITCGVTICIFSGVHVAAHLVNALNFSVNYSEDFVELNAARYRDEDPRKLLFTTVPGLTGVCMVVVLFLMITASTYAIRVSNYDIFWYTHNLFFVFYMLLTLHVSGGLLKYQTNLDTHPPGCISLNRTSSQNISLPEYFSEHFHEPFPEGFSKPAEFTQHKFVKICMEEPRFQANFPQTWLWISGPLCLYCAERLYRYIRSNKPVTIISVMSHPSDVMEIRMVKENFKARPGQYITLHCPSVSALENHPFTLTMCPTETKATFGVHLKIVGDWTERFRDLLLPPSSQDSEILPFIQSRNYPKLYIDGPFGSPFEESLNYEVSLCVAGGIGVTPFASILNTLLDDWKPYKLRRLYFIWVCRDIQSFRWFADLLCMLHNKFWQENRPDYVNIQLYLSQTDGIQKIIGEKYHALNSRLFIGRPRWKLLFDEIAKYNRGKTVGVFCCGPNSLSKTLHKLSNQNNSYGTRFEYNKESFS
# Chain of Torsin-1A (Homo sapiens) (O14656 whole entry, looked up): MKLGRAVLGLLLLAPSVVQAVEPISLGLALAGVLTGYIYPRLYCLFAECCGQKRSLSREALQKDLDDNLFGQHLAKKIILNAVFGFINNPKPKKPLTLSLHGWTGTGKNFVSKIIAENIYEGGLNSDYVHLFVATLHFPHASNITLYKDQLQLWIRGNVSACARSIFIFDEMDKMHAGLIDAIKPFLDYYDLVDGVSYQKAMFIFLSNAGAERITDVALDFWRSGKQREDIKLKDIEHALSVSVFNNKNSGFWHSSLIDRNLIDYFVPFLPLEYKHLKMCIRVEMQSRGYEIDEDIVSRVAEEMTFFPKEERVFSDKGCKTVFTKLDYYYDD
# Chain of Streptavidin (Streptomyces avidinii) (P22629 whole entry, looked up): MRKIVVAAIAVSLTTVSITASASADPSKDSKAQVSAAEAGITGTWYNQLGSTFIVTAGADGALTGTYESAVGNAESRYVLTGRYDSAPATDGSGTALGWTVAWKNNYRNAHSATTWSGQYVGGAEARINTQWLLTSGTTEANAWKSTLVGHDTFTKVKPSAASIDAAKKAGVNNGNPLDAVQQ
SMILES,composite z-score [1],z-score [2],z-score [3],z-score [4],z-score [5],composite z-score [6],composite z-score [7],composite z-score (Torsin-1A (Homo sapiens) [8]),composite z-score (Torsin-1A (Homo sapiens) [9]),composite z-score [10],z-score [11],composite z-score [12],z-score [13],z-score [14],z-score [15],z-score [16],z-score [17],z-score [18],z-score [19],z-score [20]
CCOC(=O)c1cn(C[C@H](Cc2ccccc2)NC(=O)N[C@H](CO)CCc2oc(C(C)=O)c(C(=O)OC)c2C(=O)OC)nn1,0.0532,-2.84 (inactive),0.279 (inactive),1.4 (inactive),-0.158 (inactive),0.486,-0.0762,0.439,0.692,1.63,-0.427 (inactive),0.143,1.14 (inactive),-1.06 (inactive),0.661 (inactive),-0.473 (inactive),0.0878,-3.04 (inactive),-3.25 (inactive),-1.9
CC(C)=CCCC=C(C)C(O)C1C=CC2C(=O)N(c3ccccc3)C(=O)C2N1Nc1ccc(C#N)cc1 (stereo not given),0.218,-2.81 (inactive),-1.21 (inactive),1.39 (inactive),-0.35 (inactive),0.555,0.0841,0.0747,0.536,0.335,-0.817 (inactive),0.304,15.5 (active),1.88 (inactive),0.918 (inactive),-1.08 (inactive),0.0382,-1.88 (inactive),-1.6 (inactive),-0.882
CCCCCCc1nc(-c2ccc(-c3ccc(Cl)c(Cl)c3)o2)cc2c1[Si](C(C)C)(C(C)C)OC2,-0.905,-5.45 (inactive),-1.51 (inactive),-0.621 (inactive),1.29 (inactive),-1.24,-0.261,-1.83,-0.526,-0.583,0.615 (inactive),-0.193,3.45 (inactive),0.259 (inactive),0.78 (inactive),-0.84 (inactive),1.6,-5.23 (inactive),-4.25 (inactive),-7.11
O=C(N1CCOCC1)[C@@]1(Cc2ccccc2)COC(c2ccc(OCCCO)cc2)=N1,0.242,-5.19 (inactive),-0.446 (inactive),0.484 (inactive),-2.35 (inactive),0.647,0.0422,0.315,1.02,-1.05,2.51 (inactive),-0.132,12 (active),0.653 (inactive),0.929 (inactive),-0.269 (inactive),1.66,-2.33 (inactive),0.642 (inactive),-1.51
C=CCOC(=O)[C@H]1[C@@H]2C(=O)O[C@@H](c3ccccc3)[C@@H](c3ccccc3)N2[C@@H](c2ccc(OCCOC(=O)[C@@H]3C[C@@H]4C(=O)N[C@@H](CCCCNC(C)=O)C(=O)N4[C@@H]3c3cccc(OCCO)c3)cc2)[C@]12C(=O)Nc1ccccc12,0.455,-0.08 (inactive),-0.295 (inactive),-0.118 (inactive),-0.656 (inactive),-0.35,-0.0342,1.2,1.3,1.54,-0.637 (inactive),0.082,3.6 (inactive),1.34 (inactive),2.28 (inactive),0.621 (inactive),-0.52,1.83 (inactive),1.4 (inactive),0.618
CCCCN1CC=CC23O[C@@H]4/C=C\CCCOC(=O)C4[C@H]2C(=O)N(C(CO)C(C)C)[C@@H]3C1=O (stereo not given in full),-0.256,-0.352 (inactive),1.3 (inactive),-0.22 (inactive),-0.182 (inactive),-0.275,0.419,-0.277,-0.455,1.14,-0.539 (inactive),-0.178,1.47 (inactive),0.701 (inactive),0.434 (inactive),0.505 (inactive),-0.515,1.71 (inactive),0.808 (inactive),1.69
C=CCC(OC(C)=O)[C@@H]1[C@@H](N(Cc2ccc(-c3cccc(C(F)(F)F)c3)o2)C(=O)Cc2ccc(F)cc2)c2cc(OCCCO)ccc2N1C(=O)Cc1ccc2ccccc2c1 (stereo not given in full),-0.268,-0.229 (inactive),-1.1 (inactive),-0.374 (inactive),0.767 (inactive),-0.426,-0.114,-0.761,-0.673,0.404,-0.985 (inactive),0.0919,1.1 (inactive),0.135 (inactive),-0.554 (inactive),-0.135 (inactive),-0.37,-1.03 (inactive),0.896 (inactive),0.736
O=C(NC1CC1)[C@@H]1c2ccccc2C(=O)N(Cc2cc(C(F)(F)F)cc(C(F)(F)F)c2)[C@H]1c1ccc(CO)cc1,-0.0738,-4.67 (inactive),0.0176 (inactive),1.14 (inactive),-1.05 (inactive),0.0581,-0.248,-0.73,-0.727,0.658,-0.0602 (inactive),-0.308,2.63 (inactive),0.26 (inactive),1.12 (inactive),-0.558 (inactive),2.41,-0.397 (inactive),-1.17 (inactive),-2.23
CCOc1cc(C(O)C2C=CC3C(=O)N(c4ccccc4)C(=O)C3N2Nc2ccccc2F)ccc1O (stereo not given),0.482,0.777 (inactive),-0.545 (inactive),0.815 (inactive),0.63 (inactive),0.376,0.75,-0.166,0.407,-0.663,-0.469 (inactive),0.875,6.56 (inactive),1.27 (inactive),-0.0788 (inactive),0.926 (inactive),-0.824,-2.32 (inactive),-4.37 (inactive),-4.13
